In PubChem BioAssay (NCATS):
Results filed as inconclusive are left out. The source made the active and inactive calls. Calls come from the whole dose curve; as a rule, active = well fitted cell-killing curve with a large enough effect; inconclusive = small, poorly fitted or top-dose-only effect, or effect the other way; inactive = flat fitted curve, though single readings scatter. Where a SMILES comes first, the peptide text is derived from it. Bridges are numbered along the chain shown (N, C = ends). [ ]: non-standard residue; d: D form. ξ: configuration not given here. ξPhe(βξ-Me) = CC(c1ccccc1)C(N)C(=O)O; NMeY = CN[CH](Cc1ccc(O)cc1)C(=O)O; GABA = NCCCC(=O)O

Assays:
Assay in all cases: Primary qHTS to identify gynecologic anti-cancer compounds using libraries of approved drugs and bioactive compounds (AID 1345084); note: nearly all actives have a fitted effect of over 55% in size
C33A = settings: Gynecologic cancer cell panel viability, ATPlite luminescence, 48 h; series mostly up to 57.5 µM
How it was run: (§1)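 Five-concentration response, 48 h; readout is ATP-driven luciferase luminescence.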

CAOV3 = settings: Gynecologic cancer cell panel viability, ATPlite luminescence, 48 h; series mostly up to 57.5 µM
How it was run: as §1

CASKI = settings: Gynecologic cancer cell panel viability, ATPlite luminescence, 48 h; series mostly up to 57.5 µM
How it was run: as §1

Es-2 = settings: Gynecologic cancer cell panel viability, ATPlite luminescence, 48 h; series mostly up to 57.5 µM
How it was run: as §1

HeLa = settings: Gynecologic cancer cell panel viability, ATPlite luminescence, 48 h; series mostly up to 57.5 µM
How it was run: as §1

Hek293T = settings: Gynecologic cancer cell panel viability, ATPlite luminescence, 48 h, control line for the selectivity index; series mostly up to 57.5 µM
How it was run: as §1

JEG-3 = settings: Gynecologic cancer cell panel viability, ATPlite luminescence, 48 h; series mostly up to 57.5 µM
How it was run: as §1

OV90 = settings: Gynecologic cancer cell panel viability, ATPlite luminescence, 48 h; series mostly up to 57.5 µM
How it was run: as §1

PA-1 = settings: Gynecologic cancer cell panel viability, ATPlite luminescence, 48 h; series mostly up to 57.5 µM
How it was run: as §1

SKOV3 = settings: Gynecologic cancer cell panel viability, ATPlite luminescence, 48 h; series mostly up to 57.5 µM
How it was run: as §1

Tov-21-G = settings: Gynecologic cancer cell panel viability, ATPlite luminescence, 48 h; series mostly up to 57.5 µM
How it was run: as §1

Tov112D = settings: Gynecologic cancer cell panel viability, ATPlite luminescence, 48 h; series mostly up to 57.5 µM
How it was run: as §1
% is set by controls: 0 for no effect and ±100 for the full control effect.

CC1NC(=O)CCCNC(=O)C(Cc2c[nH]c3ccccc23)NC(=O)C(C)NC(=O)C(C(C)C)NC(=O)C(C(C)c2ccccc2)NC(=O)C(C(C)C)NC1=O (stereo not drawn) (cyclo([GABA]AV[ξPhe(βξ-Me)]VAW); configuration not given here)
inactive: Potency (C33A) | Potency (CAOV3) | Potency (CASKI) | Potency (Es-2) | Potency (HeLa) | Potency (Hek293T) | Potency (JEG-3) | Potency (OV90) | Potency (PA-1) | Potency (SKOV3) | Potency (Tov-21-G) | Potency (Tov112D)

CC1CC[C@]2(C(=O)O)CC[C@]3(C(=O)O)C(=CCC4[C@@]5(C)CC[C@H](O[C@@H]6O[C@H](CO)[C@@H](O)[C@H](O)[C@H]6O)C(C)(C)C5CC[C@]43C)C2C1C (stereo partly drawn)
inactive: Potency (C33A) | Potency (CAOV3) | Potency (CASKI) | Potency (Es-2) | Potency (HeLa) | Potency (Hek293T) | Potency (JEG-3) | Potency (OV90) | Potency (PA-1) | Potency (SKOV3) | Potency (Tov-21-G) | Potency (Tov112D)

C/C1=C\C[C@]2(C)C(=O)C(O)=C([C@H](C)CO)[C@H]2C/C=C(\C)[C@@H](O)CC/C(C)=C/CC1
inactive: Potency (C33A) | Potency (CAOV3) | Potency (CASKI) | Potency (Es-2) | Potency (HeLa) | Potency (Hek293T) | Potency (JEG-3) | Potency (OV90) | Potency (PA-1) | Potency (SKOV3) | Potency (Tov-21-G) | Potency (Tov112D)

CC12CCC3c4ccc(O)cc4CCC3C1CC(OC1OC(C(=O)O)C(O)C(O)C1O)C2O (stereo not drawn)
inactive: Potency (C33A) | Potency (CAOV3) | Potency (CASKI) | Potency (Es-2) | Potency (HeLa) | Potency (Hek293T) | Potency (JEG-3) | Potency (OV90) | Potency (PA-1) | Potency (SKOV3) | Potency (Tov-21-G) | Potency (Tov112D)

C=C[C@H]1CN2CC[C@H]1C[C@@H]2C(O)c1ccnc2ccc(OC)cc12 (stereo partly drawn)
inactive: Potency (C33A) | Potency (CAOV3) | Potency (CASKI) | Potency (Es-2) | Potency (HeLa) | Potency (Hek293T) | Potency (JEG-3) | Potency (OV90) | Potency (PA-1) | Potency (SKOV3) | Potency (Tov-21-G) | Potency (Tov112D)

COc1cc(C(=O)O)ccc1OC1OC(CO)C(O)C(O)C1O (stereo not drawn)
inactive: Potency (C33A) | Potency (CAOV3) | Potency (CASKI) | Potency (Es-2) | Potency (HeLa) | Potency (Hek293T) | Potency (JEG-3) | Potency (OV90) | Potency (PA-1) | Potency (SKOV3) | Potency (Tov-21-G) | Potency (Tov112D)

C[C@@H]([C@@H](O)c1ccc(O)cc1)N1CCC(O)(c2ccccc2)CC1
inactive: Potency (C33A) | Potency (CAOV3) | Potency (CASKI) | Potency (Es-2) | Potency (HeLa) | Potency (Hek293T) | Potency (JEG-3) | Potency (OV90) | Potency (PA-1) | Potency (SKOV3) | Potency (Tov-21-G) | Potency (Tov112D)

CCC(C)C1NC(=O)C2CCCN2C(=O)C(NC(C)=O)C(C)OC(=O)C(Cc2ccc(OC)cc2)N(C)C(=O)C2CCCN2C(=O)C(C(C)C)NC1=O (stereo not drawn) (Ac-TPIVP[NMeY](Me); ester 1-C; configuration not given here)
inactive: Potency (C33A) | Potency (CAOV3) | Potency (CASKI) | Potency (Es-2) | Potency (HeLa) | Potency (Hek293T) | Potency (JEG-3) | Potency (OV90) | Potency (PA-1) | Potency (SKOV3) | Potency (Tov-21-G) | Potency (Tov112D)

Cc1cccc(S(=O)(=O)N2CCC[C@@H]2CCN2CCC(C)CC2)c1
inactive: Potency (C33A) | Potency (CAOV3) | Potency (CASKI) | Potency (Es-2) | Potency (HeLa) | Potency (Hek293T) | Potency (JEG-3) | Potency (OV90) | Potency (PA-1) | Potency (SKOV3) | Potency (Tov-21-G) | Potency (Tov112D)

COc1c2c(cc3c1-c1c(cc4c(c1OC)OCO4)CC(C)C(C)C3)OCO2 (stereo not drawn)
inactive: Potency (C33A) | Potency (CAOV3) | Potency (CASKI) | Potency (Es-2) | Potency (HeLa) | Potency (Hek293T) | Potency (JEG-3) | Potency (OV90) | Potency (PA-1) | Potency (SKOV3) | Potency (Tov-21-G) | Potency (Tov112D)

CC(=O)N[C@H]1[C@H](O[C@H]2CC[C@@]3(C)C(CC[C@]4(C)C3CC=C3[C@@H]5CC(C)(C)CC[C@]5(C(=O)OC5OCC(O)C(O)C5O)CC[C@]34C)C2(C)C)O[C@H](COC2OC(C)C(O)C(OC3OC(C)C(O)C(O)C3O)C2O)[C@@H](O)[C@@H]1O (stereo partly drawn)
inactive: activity change, negative = cytotoxicity (C33A) -0.0854% [at 11.6 µM] | activity change, negative = cytotoxicity (CAOV3) 0.431% [at 11.6 µM] | activity change, negative = cytotoxicity (CASKI) 5.69% [at 11.6 µM] | activity change, negative = cytotoxicity (Es-2) 4.54% [at 11.6 µM] | activity change, negative = cytotoxicity (HeLa) 1.75% [at 11.6 µM] | activity change, negative = cytotoxicity (Hek293T) 4.04% [at 11.6 µM] | activity change, negative = cytotoxicity (JEG-3) 1.81% [at 11.6 µM] | activity change, negative = cytotoxicity (OV90) 3.41% [at 11.6 µM] | activity change, negative = cytotoxicity (PA-1) 5.97% [at 11.6 µM] | activity change, negative = cytotoxicity (SKOV3) 2.42% [at 11.6 µM] | activity change, negative = cytotoxicity (Tov-21-G) 2.63% [at 11.6 µM] | activity change, negative = cytotoxicity (Tov112D) 7.32% [at 11.6 µM]

C=CC1(C)C=C2C(=O)OC(=O)C3=C(CCCC3(C)C)C2(O)CC1 (stereo not drawn)
inactive: Potency (C33A) | Potency (CAOV3) | Potency (CASKI) | Potency (Es-2) | Potency (HeLa) | Potency (Hek293T) | Potency (JEG-3) | Potency (OV90) | Potency (PA-1) | Potency (SKOV3) | Potency (Tov-21-G) | Potency (Tov112D)

O=C(O)/C=C/c1ccc(O)c(O[C@@H]2O[C@H](CO)[C@@H](O)[C@H](O)[C@H]2O)c1
inactive: Potency (C33A) | Potency (CAOV3) | Potency (CASKI) | Potency (Es-2) | Potency (HeLa) | Potency (Hek293T) | Potency (JEG-3) | Potency (OV90) | Potency (PA-1) | Potency (SKOV3) | Potency (Tov-21-G) | Potency (Tov112D)

COC(=O)C1=CO[C@@H](O[C@@H]2O[C@H](CO)[C@@H](O)[C@H](O)[C@H]2O)[C@H]2[C@@H]1C=C[C@@]21C=C([C@H](C)O)C(=O)O1
inactive: Potency (C33A) | Potency (CAOV3) | Potency (CASKI) | Potency (Es-2) | Potency (HeLa) | Potency (Hek293T) | Potency (JEG-3) | Potency (OV90) | Potency (PA-1) | Potency (SKOV3) | Potency (Tov-21-G) | Potency (Tov112D)
